# Shown are actives, neighbours in structure and some others; about 2.1% of the full set was active somewhere.
# U2OS ROS induce – cancer cell ROS induction | 46,000 tested, 2% active | U2OS ROS induction, H2DCF-DA fluorescence | ROS induction (% of piperlongumine), % at 10 µM; in the data active = ROS induction above about 79%, passing the limit was not always enough
# YB-1 expression – YB-1 expression inhibition; 30,000 tested, 0.37% active; delta delta Cp (YB-1 minus CDIP) (test concentration not listed); U2OS, qRT-PCR YB-1 vs CDIP delta delta Cp, 16 h; hits give high values; zero = DMSO, each unit about twofold;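 active = delta delta Cp rounded down to an integer at or above 3, about 3 SD of DMSO wells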;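 also: higher means less YB-1 transcript or more CDIP transcript relative to DMSO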
# A number is an active result; 0 = inactive; - = not tested or not shown.
SMILES,U2OS ROS induce,YB-1 expression
CC(=O)Nc1ccc2nc(SCc3c(C)cc(C)cc3C)sc2c1,0,-
O=S(=O)(N[C@@H]1CCCN(Cc2cccc(OCCO)c2)C1)c1ccc(Cl)c(Cl)c1,0,0
O=C(c1ccc2c(c1)sc1nc(-c3ccccc3)cn12)N1CCCCC1,0,-
O=S(=O)(NCC1CCN(Cc2cccc(OCCO)c2)CC1)c1ccc(Cl)c(Cl)c1,123,0
Cc1c(C(=O)Nc2ccccc2)cnn1-c1ccc(F)cc1,0,-
Cc1nnc(NCCc2ccccc2)[nH]c1=O,0,-
CC(=O)Oc1ccc2occ(C(=O)c3ccc(Br)s3)c2c1,0,0
Cc1cc(C)c(C#N)c(SCCS(=O)(=O)c2nc3ccccc3s2)n1,141,-
COc1cccc(Nc2nc(C3(C)CC4(CC(C)OC4=O)C(=O)O3)cs2)c1 (stereo not drawn),92,-
C[C@@H]1CCCCO[C@H](CN(C)Cc2ccc3c(c2)OCO3)[C@@H](C)CN([C@H](C)CO)C(=O)c2cc(NS(=O)(=O)c3ccc(Cl)cc3)ccc2O1,0,0
O=C(CSc1nnc2ccc3ccccc3n12)NCC1CCCO1 (stereo not drawn),0,-
O=C1NC(=O)N(c2ccccc2F)C(=O)/C1=C/c1cn(CC(=O)N2CCCC2)c2ccccc12,100,-
CN1C(=O)/C(=C\c2cn(CC(=O)N3CCOCC3)c3ccccc23)C(=O)NC1=S,0,-
Cc1ccc(NC(=O)Nc2nnc(N3C(C)CCCC3C)s2)cc1C (stereo not drawn),0,-
O=C1OC2C(C(=O)O)Sc3c(sc(=O)n3-c3ccccc3)C2c2cc(Br)ccc21 (stereo not drawn),0,-
CCc1cccc(C)c1NC(C)=O,0,-
Cc1ccc(-c2nc(S(=O)(=O)c3ccc(F)cc3)c(NCc3ccco3)o2)cc1,0,-
COc1ccc([Si](C)(C)[C@@H]2[C@@H](CCO)O[C@]3(C(=O)N(Cc4cccc(N5CCOC5=O)c4)c4ccccc43)[C@H]2C)cc1,101,0
C[C@@H]1CCCCO[C@@H](CN(C)S(=O)(=O)c2ccc(Cl)cc2)[C@@H](C)CN([C@H](C)CO)C(=O)c2cc(NC(=O)c3ccccc3)ccc2O1,133,0
COc1ccc2c(c1)c(=O)oc1cc(OC(C)C)ccc12,114,0
O=C1/C(=C/c2ccc(O)cc2)SC(=S)N1CCc1ccccc1,127,0
CCC(=O)c1ccc(N2CCN(C(=O)c3ccco3)CC2)c(F)c1,0,-
COc1ccc2c(c1)c(=O)oc1cc(O)ccc12,0,-
CCOc1cc(C)c(S(=O)(=O)NCCN2CCOCC2)cc1C,0,-
COc1ccc(OC)c(Nc2nc(-c3c(C)nc4sccn34)cs2)c1,0,-
SMILES,U2OS ROS induce,YB-1 expression
CCc1nn(C(CC)C(=O)NC2CCCC2)c(=O)c2cc3oc(C)cc3n12 (stereo not drawn),0,-
C[C@H](CO)N1C[C@H](C)[C@H](CN(C)S(=O)(=O)c2cn(C)cn2)Oc2ccc(NC(=O)Nc3ccc(F)cc3)cc2CC1=O,0,0
CC(C)COC(=O)C(C)Oc1ccc2c3c(c(=O)oc2c1)CCC3 (stereo not drawn),122,-
CCN(C1=NC2CS(=O)(=O)CC2S1)c1ccc(OC)cc1 (stereo not drawn),0,-
FC(F)(F)c1cc(-c2ccc3ccccc3c2)nn1C(=S)N1CCOCC1,0,-
CNC(=O)c1ccc(C(C)(C)C)cc1,0,-
Cc1ccc(Cl)cc1N(CC(=O)Nc1c(F)cccc1F)S(C)(=O)=O,156,-
CC(=O)Oc1ccc2cc(-c3nc4c(s3)CCc3ccccc3-4)c(=O)oc2c1,129,-
COC(=O)c1cc(S(=O)(=O)NCCc2ccccc2)cn1C,0,-
O=C1c2ccccc2NC(c2ccccc2)N1N=C1CCCCCC1 (stereo not drawn),96,0
CC(C)NC(=O)N(C)C[C@@H]1Oc2ncc(-c3cc4ccccc4o3)cc2C(=O)N([C@H](C)CO)C[C@@H]1C,0,0
Nc1cc(N)nc(SCC(=O)N2CCN(c3ccc(Cl)cc3)CC2)n1,86,-
CSc1ncc(Cl)c(C(=O)Nc2c(C(=O)Nc3ccccc3)oc3ccccc23)n1,0,-
COc1cccc(Nc2nnc(-c3cc4cccc(OC)c4oc3=O)s2)c1,0,-
Cc1ccc(N2C(=O)N(CC(=O)Nc3ccccc3)c3ccccc3S2(=O)=O)cc1Cl,0,-
Cc1ccc(S(=O)(=O)Nc2ccc3c(c2)CC(=O)N([C@H](C)CO)C[C@@H](C)[C@@H](CN(C)S(=O)(=O)c2ccc(Cl)cc2)O3)cc1,94,0
CCC(C)OC(=O)C(C)Oc1ccc2c3c(c(=O)oc2c1)CCC3 (stereo not drawn),0,-
Cn1nnc2c(NCC(=O)C(C)(C)C)nc(Cc3ccc(Cl)cc3Cl)nc21,0,-
Cc1ccc(S(=O)(=O)Nc2ccccc2Oc2ccccc2)cc1,0,-
O=C(Nc1ccc([N+](=O)[O-])cc1O)Nc1ccccc1Br,0,3
O=C1c2ccccc2NC(c2ccccc2)N1NS(=O)(=O)c1ccccc1 (stereo not drawn),0,-
COc1ccc(NC(=O)Nc2ccc3c(c2)CC(=O)N([C@@H](C)CO)C[C@H](C)[C@H](CN(C)S(=O)(=O)c2cn(C)cn2)O3)cc1,0,0
CCC(Oc1ccccc1)C(=O)Nc1sc2c(c1C(N)=O)CCCC2 (stereo not drawn),0,-
CC(NS(=O)(=O)c1ccc(C(C)(C)C)cc1)C1C2CC3CC(C2)CC1C3 (stereo not drawn),0,-
O=C(COc1ccc(I)cc1)Nc1ccc([N+](=O)[O-])cc1O,0,-
SMILES,U2OS ROS induce,YB-1 expression
CCn1c(=N)c(S(=O)(=O)c2ccccc2)cc2c(=O)n3ccccc3nc21,94,-
CCOC(=O)c1sc(SC)c2c1CCc1cnc(SC)nc1-2,0,0
C[C@@H]1CCCCO[C@@H](CN(C)S(=O)(=O)c2ccc(F)cc2)[C@@H](C)CN([C@H](C)CO)C(=O)c2cc(NS(=O)(=O)c3ccc(F)cc3)ccc2O1,0,0
COC(=O)c1cc2sc(Cl)cc2[nH]1,0,-
CCCCn1c(-c2ccccc2)nc(=S)c2c1CCCC2,0,-
CC(C)n1c(SCC(N)=O)nc2c(oc3ccccc32)c1=O,0,-
C=CCNC(=O)c1cc(-c2ccc(C)c(C)c2)nc2ccccc12,0,-
O=C1c2ccccc2-c2c(NCCc3ccccc3)c(=O)[nH]c3cccc1c23,813,0
COc1ccc(-c2nc3c(c(SCC(N)=O)n2)Cc2ccccc2O3)cc1,0,-
C[C@H]1CN([C@@H](C)CO)C(=O)Cc2cc(NC(=O)Nc3ccc(F)cc3)ccc2O[C@H]1CN(C)S(=O)(=O)c1cn(C)cn1,0,8.1
CC(=O)N1/C(=C/c2ccc(N(C)C)cc2)C(=O)c2ccccc21,151,-
C[C@@H]1CCCCO[C@@H](CN(C)S(=O)(=O)c2ccc(Cl)cc2)[C@@H](C)CN([C@H](C)CO)C(=O)c2cc(NS(=O)(=O)c3ccc(F)cc3)ccc2O1,118,0
COc1ccc(NC(=O)CSc2nc(-c3ccccc3)cc(=O)[nH]2)cc1,0,-
Cc1ccc(OCCN2CCN(c3cc(C)c(C#N)c4nc5ccccc5n34)CC2)cc1,100,-
COc1ccc2[nH]c3c(=O)n(CCC(=O)NC4CCCCCC4)c(=S)[nH]c3c2c1,0,-
COc1ccc(C(=O)COc2ccc(NC(=O)c3cccc([N+](=O)[O-])c3)cc2)cc1,0,-
CCn1c(SCC(=O)N2CCN(c3ccccc3)CC2)nnc1-c1cc2cc(Cl)ccc2o1,0,-
CCC(C(=O)NC(C)C)n1c2ccccc2c2nc(=O)cc(C)n21 (stereo not drawn),0,-
CC(=O)O[C@H]1[C@H](Oc2ccccc2COC(=O)C2(O)C=CCCC2=O)O[C@H](COC(=O)C2(O)C=CCCC2=O)[C@@H](O)[C@@H]1O (stereo partly drawn),89,0
COc1ccc([Si](C)(C)[C@H]2[C@H](CCO)O[C@@]3(C(=O)N(Cc4ccccc4)c4ccc(N5CCOC5=O)cc43)[C@@H]2C)cc1,0,0
O=C(Cn1cnc2c(nnn2-c2cccc(Cl)c2)c1=O)OCc1ccccc1,0,-
COc1cc(CCC(=O)N2CCC=CC2=O)cc(OC)c1OC,137,0
C[C@H]1CN([C@@H](C)CO)C(=O)c2cc(NC(=O)Nc3ccc4c(c3)OCO4)ccc2O[C@H]1CN(C)C(=O)Nc1ccc(F)cc1,86,0

# Source: PubChem BioAssay (Broad Institute)
